High-throughput results (PubChem)
TrxR1 inh: blocks rat thioredoxin reductase 1; hit rate 1% among 390,000; recombinant rTrxR1, NADPH fluorescence consumption, selenite substrate; Potency, µM (highest dose often 114 µM), for the others: top-dose activity change, negative = inhibition, actives largely listed as inhibitors; further: nearly all actives have a fitted effect of over 65% in size
Target sequence (O89049 whole entry, looked up): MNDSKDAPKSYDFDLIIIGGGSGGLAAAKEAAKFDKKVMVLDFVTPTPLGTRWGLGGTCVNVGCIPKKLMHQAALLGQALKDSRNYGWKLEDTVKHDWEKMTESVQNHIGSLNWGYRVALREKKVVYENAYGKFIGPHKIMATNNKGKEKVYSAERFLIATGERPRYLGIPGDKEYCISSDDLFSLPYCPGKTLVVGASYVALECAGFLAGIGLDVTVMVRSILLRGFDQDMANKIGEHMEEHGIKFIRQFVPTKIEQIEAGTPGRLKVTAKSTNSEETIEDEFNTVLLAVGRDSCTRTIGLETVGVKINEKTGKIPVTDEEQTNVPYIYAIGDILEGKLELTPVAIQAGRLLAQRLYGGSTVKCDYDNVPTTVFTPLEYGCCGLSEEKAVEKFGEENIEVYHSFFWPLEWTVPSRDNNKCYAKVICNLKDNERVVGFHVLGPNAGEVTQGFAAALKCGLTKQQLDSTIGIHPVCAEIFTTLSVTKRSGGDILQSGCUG
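Rat TrxR1 (90 nM in the dispensed reagent) was pre-reduced with 400 uM NADPH for 5 min at room temperature, then incubated with compound for 15 min. After 400 uM selenite was added, NADPH fluorescence (Ex 340/Em 450 nm) was followed for 8 min.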
TrxR1 substrate: substrates of rat thioredoxin reductase 1. purified TrxR1 substrate turnover, NADPH consumption readout. Potency, µM (highest dose often 114 µM), inactives show at the highest dose activity change, negative = substrate turnover. hit rate 0.01% among 390,000; further: nearly all actives have a fitted effect of over 50% in size
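Rat TrxR1, dispensed at 90 nM, was prereduced with 400 uM NADPH (final) for 5 min at ~22 deg C, then incubated with compound 15 min before 400 uM selenite. A first-read NADPH fluorescence drop versus no-compound background flagged substrates.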
IDH1 R132H inh: inhibitors of human mutant IDH1 R132H | AID 602179 | Potency, µM (series often up to 76.6 µM), inactives show at the highest dose activity change, negative = inhibition, usual class: inhibitors | O75874 | IDH1-R132H enzyme, NADPH consumption, diaphorase/resazurin fluorescence | hit rate 0.093% among 390,000; further: nearly all actives have a fitted effect of over 65% in size
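IDH1-R132H (0.5 ug/mL) preincubated 30 min with compound, then NADPH (0.016 mM) and alpha-KG (2 mM) added; 80 min at RT, pH 7.5. Remaining NADPH coupled via diaphorase/resazurin to fluorescence (540/590 nm); concentration-response curves normalized to no-enzyme control.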
GLS inh: blocks human kidney-isoform glutaminase activity | O94925 | GLS enzymatic activity, qHTS titration | Potency, µM (highest dose often 45.5 µM), without a hit: at the highest dose activity change, negative = inhibition, usual class: inhibitors | hit rate 0.21% among 410,000
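Human kidney-isoform GLS in 45 mM KH2PO4 pH 8.2, 0.02% Tween-20, with compound, started with 1mM L-Glutamine (added stock). Glutamate oxidase/HRP/Amplex red coupled fluorescence read at start and after 30 min at RT.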
Numbers without * were called inactive; ? = inconclusive; · = not tested or not shown; [ ] = remark or other dose. Shown are actives, neighbours in structure and some others; about 1.2% of the full set was active somewhere. The call rests on the fitted dose curve; in most records, active means well fitted curve in the direction sought with a large enough effect; inconclusive means small, poorly fitted or top-dose-only effect, or another doubt; inactive means no such curve, though single readings can be large; an effect the other way counts as inactive or inconclusive. On the % scale 0 is the no-effect control and ±100 the full control effect; potency means the concentration at half of the fitted maximal effect.

SMILES | TrxR1 inh | TrxR1 substrate | IDH1 R132H inh | GLS inh
COc1ccc(/C=C/c2c(-c3ccc(OC)cc3)oc3ccccc23)cc1 | 45µM* | 57% | 10% | -5%
CCCc1cc(NC(=O)CCl)n(-c2ccccc2)n1 | 50µM* | -1% | 7% | 7%
S=c1ncc2n[nH]nc2[nH]1 | -19% | -9% | · | ·
COC(=O)C1=C(C)N(c2ccc(OC)c(OC)c2)C(=O)/C1=C\c1ccco1 | 28µM* | 0% | 0% | -10%
CCOc1cc(CNc2ccc(N3CCOCC3)cc2)cc(Br)c1OCC | -1%[57.1 µM] | -5%[57.1 µM] | 7% | 13µM*
CC#CCC(C)[C@H](O)/C=C/C1[C@H](O)C[C@@H]2C/C(=C\CCCC(=O)O)C[C@H]12 (stereo partly drawn) | · | · | · | -7%
Cc1cccc(C(=O)NCC(c2ccc3c(c2)OCO3)N2CCN(c3ccccc3F)CC2)c1 (stereo not drawn) | 40%[57.1 µM] | 4%[57.1 µM] | -19% | 6%
COc1ccc(S(=O)(=O)Oc2ccc3ccccc3c2)cc1 | -12% | -9% | 7% | 4%
CCOc1ccc(CCNC(=O)CCCc2nnc3n(CC)c(=O)c4sccc4n23)cc1OCC | 6% | 8%[2.29 µM] | · | 0%
Cc1ccc(S(=O)(=O)N2C[C@]3(O)C[C@@H]4C(=O)N(c5ccccc5)C(=O)[C@@H]4C[C@]3(OC(=O)NC3CCCC3)C2)cc1 | · | · | 1% | -1%
CC(=O)c1c(-c2ccccc2)[nH]c2ccccc12 | -1%[57.1 µM] | 2%[57.1 µM] | 15% | 2%
O=S1(=O)CCO[C@H]2CCCC[C@@H]2N1Cc1ccc(Cl)cc1 | -10% | -6% | · | ·
C=CCn1c(SCC(=O)N2CCOCC2)nc2scc(-c3ccco3)c2c1=O | 45µM* | -11% | -1% | ?
O=C(O)CNC(=O)c1ccc(OC(F)F)cc1 | 12% | 9% | -2% | -1%
CCOC(=O)COc1ccccc1/C=C\[N+](=O)[O-] | 2.8µM* | -2% | 5% | 12%
Cn1cnc2c(F)c(Nc3ccc(Br)cc3Cl)c(C(=O)NOCCO)cc21 | · | · | · | 1%
Cc1ccc(S(=O)(=O)N2CCN(c3nc(-c4cncn4C)nc4ccccc34)CC2)cc1 | 7% | 11% | · | ·
C/C(=N\NS(=O)(=O)c1ccc(Cl)c([N+](=O)[O-])c1)c1ccc(C)o1 | 40µM* | -8% | 2% | 2%
O=Cc1sc(=O)n(Cc2cccc(C(=O)O)c2)c1Cl | 3.2µM* | 6% | 2% | 5%
COc1cc(NC(=O)CCS(=O)(=O)c2nc(-c3cccs3)cc(C(F)(F)F)n2)cc(OC)c1OC | ? | -3% | 8% | 7%
O=C(O)c1cc(C(=O)O)cc(-c2ccc(/C=c3/sc4nc5ccccc5n4c3=O)o2)c1 | -11%[57.1 µM] | -4%[57.1 µM] | 7% | 0%
CC1CCCN(c2cc(N(C)CCO)c([N+](=O)[O-])c3nonc23)C1 (stereo not drawn) | -10%[57.1 µM] | -13%[57.1 µM] | 8% | -9%
Cc1ccc(N2C(=O)C3C4C=CC(CNC(=S)N5CCN(c6ccccn6)CC5)(O4)C3C2=O)cc1 (stereo not drawn) | 11µM* | 5% | -2% | 2%
O=C(Nc1ccc([N+](=O)[O-])cc1Cl)c1ccccc1O | ? | -10% | · | ·
COc1cccc(CN2c3ccc(Br)cc3C(=O)CS2(=O)=O)c1 | 2.2µM* | -2% | 11% | 20%
SMILES | TrxR1 inh | TrxR1 substrate | IDH1 R132H inh | GLS inh
COc1cc(C=Nc2ccccc2C(=O)Nc2ccccc2)cc(OC)c1OC | 22µM* | 101% | 6% | 20%
CCOC(=O)c1cc(S(=O)(=O)Nc2ccc(OC)c(Cl)c2)[nH]n1 | 26%[57.1 µM] | 0%[57.1 µM] | -6% | 27%
Cc1nccn1-c1ccc(NC(=O)[C@H]2O[C@@H](n3ccc(N)nc3=O)[C@H](O)[C@@H]2O)cc1 | · | · | · | 2%
O=c1oc2cc(OCc3ccc([N+](=O)[O-])cc3)ccc2c2c1CCCC2 | -1% | -3% | 3% | 2%
CSCCC1C(C#N)=C(N)Oc2n[nH]c(-c3cccs3)c21 (stereo not drawn) | 10µM* | 0% | 2% | 46%
CC(C)CCNC(=O)c1cnn2c(C(F)(F)F)cc(-c3ccco3)nc12 | 7.1µM* | 12% | 7% | 22%
Cc1ccc(-c2nnc(N3CCN(C(=O)c4ccco4)CC3)c3ccccc23)cc1 | 56µM* | -5% | -1% | 14%
CCOC(=O)c1ccc(-n2c(CN3CCC(O)CC3)nc3ccc([N+](=O)[O-])cc3c2=O)cc1 | 50µM* | -10% | 4% | -7%
Cc1ccc(C)c(N2CCN(C(=O)c3ccc(-c4nc(COc5ccccc5)c(C)o4)cc3)CC2)c1 | 14% | -7% | -4% | 0%
CCN(CC)CCN1C(=O)C(=O)/C(=C(/O)c2ccc3c(c2)CC(C)O3)C1c1ccc(OC)cc1 (stereo not drawn) | 45µM* | -18% | -5% | 15%
O=[N+]([O-])c1cc(Br)cc(C=Nc2ccc3c(c2)OCO3)c1O | 45µM* | -14% | 0% | 5%
COC(=O)c1cc(NC(=O)CC2SC(=Nc3ccccc3)N(CCc3c[nH]c4ccccc34)C2=O)cc(C(=O)OC)c1 (stereo not drawn) | 44%[57.1 µM] | 7%[57.1 µM] | 3% | 25µM*
CCc1c(C)sc2c1CCN(C(=O)Nc1ccccc1Cl)C2c1ccc(OC)cc1 (stereo not drawn) | 15%[57.1 µM] | 2%[57.1 µM] | 0% | 4%
O=C(COC(=O)c1ccc2c(c1)OCO2)NC1CCS(=O)(=O)C1 (stereo not drawn) | 79µM* | 11% | 0% | -4%
CC(=O)Nc1nonc1-c1nc2ccccc2n1N(C(C)=O)C(C)=O | 56µM* | 24% | 6% | 13%
O=c1[nH]cc(CCc2ccccc2)c(=O)[nH]1 | · | · | -1% | -9%
Cc1cc(C)c(S(=O)(=O)Nc2ccc(-c3ccc(N4CCC(C)CC4)nn3)cc2)cc1C | 1%[57.1 µM] | -10%[57.1 µM] | -20% | 2%
CC(O)CNc1nc2c(c(=O)n(Cc3ccc(Br)cc3)c(=O)n2C)n1C (stereo not drawn) | 12% | -5% | -6% | 20µM*
COc1ccc(C(=O)NCC(c2ccc(N(C)C)cc2)N2CCc3ccccc32)cc1 (stereo not drawn) | -20%[57.1 µM] | -2%[57.1 µM] | 9% | 34%
CC1CCN(Cc2nc(Cl)c3c4c(sc3n2)CCC4)CC1 | 32µM* | 1% | -3% | -3%
Cc1ccc(N=C2NC(=O)CS2)cc1 | 3% | 1% | 10% | 7%
CNCc1ccccc1Sc1ccc(O)c(O)c1 | 32µM* | -10% | 17% | 1%
CC1(C)Cc2c(c(-c3ccco3)nc3sc4c(NCCCO)ncnc4c23)CO1 | 7.9µM* | 23% | 1% | -8%
Cc1ccc(C(=O)CCS(=O)(=O)c2ccc(Cl)cc2)cc1 | 0.56µM* | -1% | 1% | 1%
CCOC(=O)NNc1ccc(N(CC)CC(C)O)nn1 (stereo not drawn) | · | · | · | -12%
SMILES | TrxR1 inh | TrxR1 substrate | IDH1 R132H inh | GLS inh
CC(=O)Nc1ccc(NC(=O)c2nc(S(=O)(=O)Cc3cccc(C)c3)ncc2Cl)cc1 | 10µM* | 3% | 2% | -22%
Cn1c(N2CCN(c3ccccn3)CC2)nc2c1c(=O)n(Cc1ccc(Cl)cc1)c(=O)n2C | 7%[57.1 µM] | 5%[57.1 µM] | 0% | ?
Cc1ccc(-c2cn(-c3ccccc3)c(=S)[nH]2)cc1C | -2% | -2% | -5% | 6%
COc1ccc(S(=O)(=O)CC(=O)c2cc(C)c(O)c(C)c2)cc1 | 27%[2.29 µM] | 3%[57.1 µM] | -5% | 19%
O=C(CSc1nnc(COc2ccccc2)n1Cc1ccco1)NCc1ccco1 | 11µM* | 5% | -8% | -2%
COc1cc2c(C(F)(F)F)c(-c3ccsc3)oc(=O)c2cc1OC | 20% | -1% | 8% | -3%
CC(C)Cn1c(SCC(=O)N2CCc3ccccc3C2)nc2cc(Cl)ccc2c1=O | -6% | -6% | ? | -3%
